RecA splice inh – inhibitors of M. tuberculosis RecA intein splicing; P9WHJ3; cell-free RecA intein splicing, fluorescence; inhibition, % (test concentration not listed); actives 0.75% (n = 290,000); AID 2221; in the data active = inhibition above about 30%
GDH-TPI inh – GDH-TPI coupled enzyme inhibition counter-screen; actives 1.2% (n = 360,000); inhibition, % at 4.8 µM; GDH-TPI coupled enzyme counterscreen, NADH absorbance; in the data active = inhibition above about 30%
Rv3671c inh – inhibits the M. tuberculosis serine protease Rv3671c | actives 0.048% (n = 320,000) | inhibition, % at 5.96 µM; in the data active = inhibition above about 38%;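 note: extracellular domain of Rv3671c used as enzyme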
FBA Mtb inh – inhibitors of M. tuberculosis fructose-bisphosphate aldolase; purified M. tuberculosis FBA, fluorescence read-out; inhibition, % at 1 µM; actives 2.3% (n = 360,000); AID 588726; in the data active = inhibition above about 27%
BH1578 lux ind – quorum light induction in luxS cqsA deficient V. cholerae | V. cholerae BH1578 lux reporter, luminescence, 6 h | activation, % at 18.7 µM | actives 0.16% (n = 350,000) | AID 588436; in the data active = activation mostly above about 9.7%, no sharp cut-off
UGM FP inh – inhibitors of M. tuberculosis UDP-galactopyranose mutase. purified UGM, fluorescence polarization probe displacement. inhibition, % at 10 µM. actives 0.06% (n = 320,000). AID 504406; in the data active = inhibition above about 10%, passing the limit was not always enough
Target sequence (P9WIQ1 whole entry, looked up): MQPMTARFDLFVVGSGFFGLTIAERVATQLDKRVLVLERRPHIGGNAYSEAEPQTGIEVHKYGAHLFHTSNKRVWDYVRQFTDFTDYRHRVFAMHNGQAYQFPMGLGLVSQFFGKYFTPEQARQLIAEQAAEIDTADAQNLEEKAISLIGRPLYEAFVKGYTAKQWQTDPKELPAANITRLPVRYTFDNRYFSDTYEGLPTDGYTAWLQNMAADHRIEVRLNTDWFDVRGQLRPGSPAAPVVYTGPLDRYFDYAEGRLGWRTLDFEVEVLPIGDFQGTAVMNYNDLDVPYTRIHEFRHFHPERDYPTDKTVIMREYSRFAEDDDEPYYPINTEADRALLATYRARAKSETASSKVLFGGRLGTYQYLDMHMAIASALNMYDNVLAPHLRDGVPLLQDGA
Hits are given with their value; n = inactive; x = no result shown; + = active, no number. Most compounds without a hit are left out; they make up all but 4.1% or so of the library.

SMILES	RecA splice inh	GDH-TPI inh	Rv3671c inh	FBA Mtb inh	BH1578 lux ind	UGM FP inh
COc1cc(/C=N/NC(=S)NC2CC3CCC2C3)ccc1O (centres undefined)	n	52.4	n	n	n	n
CC1(c2ccccn2)Nc2ccccc2-c2nc3ccccc3n21 (centres undefined)	n	n	n	111.8	n	n
Cc1cc(/C=C(\C#N)C(N)=O)c(C)n1-c1ccc(N2CCOCC2)c([N+](=O)[O-])c1	n	38	n	n	n	n
O=C(CN(c1ccc(F)cc1)S(=O)(=O)c1ccccc1)NC1CC2CCC1C2 (centres undefined)	n	n	n	n	n	n
COc1cc(/C=C/C(=O)Nc2ccc3nc4n(c(=O)c3c2)CCCC4)cc(OC)c1OC	n	38.2	n	n	n	n
COc1ccc(NC(=O)CSc2nc3nc(-c4cccs4)cc(C(F)(F)F)c3c(=O)[nH]2)c(OC)c1	n	n	n	n	n	n
COc1ccc(NS(=O)(=O)c2ccc(NN=Cc3ccc(C(=O)O)cc3)c([N+](=O)[O-])c2)cc1	x	x	n	x	x	n
CN1CCN(c2ccc(C=O)cc2)CC1	n	37.3	n	n	n	n
COC(=O)C1=CNC=C(C(=O)OC)C1c1ccccc1Cl	x	n	n	+	n	n
Cc1cccn2c(=O)c(/C=C(\C#N)C(=O)NC3CCS(=O)(=O)C3)c(N3CCC(C)CC3)nc12 (centres undefined)	n	n	n	196.7	n	n
CN1CC2(Cc3c1ccc1ccccc31)C(=O)OC(C)(C)OC2=O	n	n	n	+	n	n
CC(=O)Cc1nsc(NC(=O)c2ccc(-c3ccccc3Cl)o2)n1	n	33	n	n	n	n
O=C1OC(c2cccc3c(F)cccc23)c2ccccc21 (centres undefined)	x	n	x	n	n	x
CCn1nc(C(=O)Nc2ccc(Cl)c(S(=O)(=O)N3CCOCC3)c2)c2ccccc2c1=O	x	n	x	n	n	x
COc1cc2c(cc1OC)-c1nc3ccccc3c(=O)n1C(C)(C)C2	n	39.1	n	n	n	n
COC(=O)[C@]1(Cc2ccccc2)N[C@H](CN(C)C(=O)c2ccccc2)[C@@H]2C(=O)N(Cc3ccccc3)C(=O)[C@@H]21	x	n	n	n	n	n
COCCCN(C(=O)C1=COCCO1)c1c(N)n(Cc2ccccc2)c(=O)[nH]c1=O	x	n	x	n	n	x
CN1CCc2c(sc3nc(SCC(N)=O)n(-c4ccc(Cl)cc4)c(=O)c23)C1	n	32.4	n	n	n	n
COc1ccccc1NC(=O)COC(=O)C1CCCC1	x	n	n	n	n	n
CN(C)c1ccc(C=c2c3cc([N+](=O)[O-])ccc3n3c2cc(-c2ccccc2)[n+]3C)cc1	x	42	x	n	x	x
CS(=O)(=O)c1ccc2nc(NC(=O)c3cccs3)sc2c1	x	49.1	n	n	n	n
COC(=O)N=Nc1c(O)[nH]c2ccc(Br)cc12	n	n	n	n	n	n
CCn1cc(C(=O)NCC2CCCO2)c2cc(OC)c(OC)cc2c1=O (centres undefined)	n	n	n	n	n	n
CC(=O)c1cccc(NC(=O)c2cccc3c(-c4cnn(C)c4)coc23)c1	x	n	x	n	n	x
CC1(C(=O)Nc2ccc3c(c2)OCO3)CCN1C(=O)CCc1ccc(Cl)cc1Cl (centres undefined)	x	n	x	n	n	x
SMILES	RecA splice inh	GDH-TPI inh	Rv3671c inh	FBA Mtb inh	BH1578 lux ind	UGM FP inh
COCCNC(=S)N1CCC2CC1c1cc(-c3ccc4c(c3)OCO4)ccc12 (centres undefined)	x	x	x	n	x	x
O=C(N/N=C/c1cc2c(cc1Br)OCO2)c1ccccn1	n	31	n	n	n	n
CC1CCCC(C)N1C(=O)COC(=O)c1cc(-c2cccs2)nn1-c1ccccc1 (centres undefined)	n	n	n	n	n	n
CCOC(=O)c1cc2c(=O)n3ccccc3nc2n(Cc2ccco2)c1=NC(=O)c1ccccc1OC	n	n	n	+	n	n
CC1(C(=O)NC2CCCCCC2)CCN1C(=O)Cc1ccc(-c2ccccc2)cc1 (centres undefined)	x	n	x	n	n	x
COc1ccc(-c2nc(-c3ccc4c(c3)OCO4)[nH]c2-c2ccc(OC)cc2)cc1	n	n	n	136	n	n
OC[C@@H]1[C@@H](c2ccccc2)C(c2ccc(F)cc2)=NN1c1ccccc1	x	n	x	45.9	n	x
Cn1c(/C(C#N)=C/Nc2ccccn2)nc2ccccc21	n	31	n	n	x	n
Cc1ccc(C(=O)NCC(=O)OCc2nnc(-c3ccc([N+](=O)[O-])cc3)o2)cc1	x	n	x	n	n	x
COc1ccc(C2c3c(ncn(Cc4ccco4)c3=N)Oc3ccc4ccccc4c32)cc1 (centres undefined)	n	n	n	n	n	n
COc1cc(/C=C(/C#N)C(=O)NC(C)c2ccccc2)cc(OC)c1O (centres undefined)	n	n	n	n	n	n
N/C(Cc1cccc2ccccc12)=N\OC(=O)Cc1cccs1	n	n	n	n	n	n
Cn1c(C(=O)N2CCOCC2)cc2c(=O)n3ccccc3nc21	n	n	n	+	n	n
O=C(Nc1ccnn1C1CCN(CC(O)CO)CC1)C1CCCC1 (centres undefined)	n	n	x	n	n	n
CCc1ccc(OCCCCN(C)Cc2ccccc2)cc1	x	n	n	n	n	n
COc1cccc(/C=N/NC(=O)c2[nH]nc3c2CCc2ccccc2-3)c1	n	n	n	n	n	n
COc1ccccc1CCN1CCCC(CN(C)C(=O)c2ccoc2)C1 (centres undefined)	n	n	n	n	n	n
COc1cc2c(cc1OC)-c1cc(OCc3cccnc3)nc(=O)n1CC2	x	40	x	+	n	x
COc1ccc(/C=N/Nc2ncnc3scc(-c4ccccc4)c23)cc1OC	n	48	n	n	n	n
O=C(O)c1cccc(-c2ccc(/C=N/Nc3ccc([N+](=O)[O-])cc3)o2)c1	n	33	n	n	n	n
COc1ccc(CCn2c(=N)c(C(=O)NCc3ccco3)cc3c(=O)n4ccccc4nc32)cc1	n	n	n	n	n	n
CC1CCCC(NC(=O)CN(C)CC(=O)Nc2ccc(F)cc2)C1C (centres undefined)	x	n	n	n	n	n
CC1CCN(CCCNC(=O)c2cc3c(s2)-c2ccccc2OC3)CC1	n	n	n	+	n	n
O=C(NN=Cc1ccc(O)c(O)c1)c1ccccc1	x	x	x	n	x	x
COc1ccc(C2C(C#N)=C(C)NC3=C2C(=O)CC(C)(C)C3)c(OC)c1 (centres undefined)	n	n	n	n	n	n
SMILES	RecA splice inh	GDH-TPI inh	Rv3671c inh	FBA Mtb inh	BH1578 lux ind	UGM FP inh
Cc1ccn2c(C(=O)N/N=C\c3ccc4c(c3)OCO4)c(C)nc2c1	n	46.5	n	n	n	n
O=c1oc2c(CN3CCOCC3)c(O)ccc2c2c1CCC2	x	n	n	+	n	n
CSc1nc(NCCCN(C)C)c2c3c(sc2n1)CN(C)CC3	n	x	x	x	x	n
CCCN(CCC)CCCNC(=S)Nc1ccc2nc(N3CCN(CC)CC3)cc(C)c2c1	n	n	n	n	n	n
COc1cc(/C=N/Nc2ncnc3sc4c(c23)CCC4)ccc1O	x	47	x	n	n	x
Cc1cc(-c2ccc(/C=N/n3cnnc3)o2)ccc1Cl	n	33	n	n	n	n

Compound activity as filed in PubChem.
